Hits are enriched below; roughly 4% of the tested compounds scored in any of these assays.
TRHR agonist = qHTS for Small Molecule Agonists and Allosteric Enhancers of Human TRH Receptor: Primary Screen for Agonists; Thyrotropin-releasing hormone receptor (Homo sapiens), P34981; TRHR cells, calcium flux fluo-8, FDSS agonist mode; activation, % at 2 µM; 0.18% of 360,000 active; note: 0% is about no effect
Target sequence (P34981 whole entry, looked up): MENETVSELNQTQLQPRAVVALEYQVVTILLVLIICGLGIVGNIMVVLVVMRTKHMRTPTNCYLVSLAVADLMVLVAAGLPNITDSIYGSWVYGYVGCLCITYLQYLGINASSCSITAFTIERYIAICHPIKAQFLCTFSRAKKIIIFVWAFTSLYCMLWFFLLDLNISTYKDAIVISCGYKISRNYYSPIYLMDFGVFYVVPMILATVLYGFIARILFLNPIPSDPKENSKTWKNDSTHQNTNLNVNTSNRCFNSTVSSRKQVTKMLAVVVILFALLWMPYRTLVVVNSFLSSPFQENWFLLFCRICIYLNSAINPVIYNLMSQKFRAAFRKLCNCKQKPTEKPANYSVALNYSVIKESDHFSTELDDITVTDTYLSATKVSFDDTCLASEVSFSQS
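In this calcium-flux screen, cells bearing human TRHR are dye-loaded with fluo-8, baselined for 10 cycles, then exposed to library compounds; positive kinetic calcium responses during the agonist phase mark hits, with TRH as control.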
D1 PAM = Potentiators of Human D1 Dopamine Receptor: qHTS; 0.036% of 360,000 active; D(1A) dopamine receptor (Homo sapiens), P21728; AID 504651, 2011; potentiation, % at 10 µM; HEK293 TREx D1 cells, calcium flux, dopamine EC20 potentiation; in the data active = potentiation above about 30%; note: 0% is about no effect
GRP78 ERSR act = qHTS for Inducers of the Endoplasmic Reticulum Stress Response (ERSR) in Human Glioma: qHTS | Potency, µM, for the others: at the top dose activation, actives largely listed as activators | 0.02% of 420,000 active | AID 602332, 2012 | U87-MG GRP78 promoter luciferase reporter, 16 h; active = well fitted activation curve with a large enough effect; inconclusive = small, poorly fitted or top-dose-only effect; inactive = no such curve, though single readings can be large or run the other way; note: potency is the fitted concentration of half-maximal effect; series mostly up to about 76 µM; % of control where 0% means no effect; nearly all actives have a fitted effect of over 35% in size
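Stably transfected U87-MG glioma cells carrying a GRP78-based luciferase sensor; 16 h compound incubation. Luminescence end-point read 10 min after Bright-Glo addition at room temperature.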
TRHR enhancer = qHTS for Small Molecule Agonists and Allosteric Enhancers of Human TRH Receptor: Primary Screen for Enhancers. TRHR cells, fluo-8 calcium fluorescence, EC20 TRH enhancement. enhancement, % at 2 µM. 0.66% of 360,000 active; in the data active = enhancement above about 30%; note: 0% is about no effect
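TRHR-expressing cells loaded with fluo-8 calcium dye were read kinetically (ex 480/em 530) during compound addition, then stimulated with an EC20 of TRH (10 nM final). Enhancement of the Gq-mediated intracellular calcium response was scored.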
D1 antagonist = Antagonist of Human D 1 Dopamine Receptor: qHTS. AID 504652, 2011. 3.2% of 360,000 active. activity change, negative = inhibition, % at 10 µM. HEK293 TREx D1 cells, calcium flux, dopamine EC80; stronger effect = lower value; in the data active = activity change below about -30%; note: % is set by controls: 0 for no effect and ±100 for the full control effect
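Kinetic fluorescence of a calcium dye serves as the read-out. D1-expressing Hek293 Trex cells, induced overnight at 30 C, are exposed to compound for 180 s before an EC80 dopamine addition, then read 180 s further.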
D1 ag = Allosteric Agonists of the Human D1 Dopamine Receptor: qHTS; HEK293 T-REx D1 cells, calcium flux, agonist mode; activation, % at 2 µM; 1% of 360,000 active; AID 504660, 2011; note: 0% is about no effect
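Inducible HEK293 T-REx D1 cells, force-coupled to calcium signalling, were plated at 4000 cells/well with tetracycline and held overnight at 30 C. After no-wash calcium dye loading, compound-evoked calcium rise over 180 s flagged agonists.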
Active calls of the source: *; ? = inconclusive; · = no result given. Cut-off read from the data, not from the text of the source, unless noted: active = activation above about 30%; inactive = the rest.

SMILES	TRHR agonist	D1 PAM	GRP78 ERSR act	TRHR enhancer	D1 antagonist	D1 ag
Cn1ccnc1C1CCCCN1C(=O)CN1Cc2ccccc2OC(c2ccccc2F)C1 (stereo unspecified)	·	·	-2.4%	·	·	·
COc1cccc(C2=CC(c3cc(OC)ccc3OC)n3nnnc3N2)c1 (stereo unspecified)	-0.5	-3.8	3.3%	2.2	-42.2*	1.7
COc1ccc(S(=O)(=O)N2CCCN(CC(=O)Nc3ccc4c(c3)OCO4)CC2)cc1	·	·	-4.0%	·	·	·
Cc1nn(C)cc1CNC(=O)COc1ccc(Cl)cc1Cl	2.2	-5.7	-5.2%	8.8	-32.8*	8.2
O=C(CC1SC(N2CCCC2)=NC1=O)Nc1ccc(C(=O)N2CCN(c3cccc(Cl)c3)CC2)cc1 (stereo unspecified)	-0.2	-4.2	-3.6%	-1.2	3.7	0.4
C=CCNC(=S)Nc1ccc2nsnc2c1	0.5	-4.1	-0.4%	-2.9	-89.5*	7.4
COc1ccc(CNC(=S)Nc2ccc(-c3ccccc3)cc2)cc1	15.0	-6.9	0.3%	19.0	-26.8	12.6
C/C=C1\C(OC2OC(CO)C(O)C(O)C2O)OC=C(C(=O)OC)C1CC(=O)OCC1C(C)C(OC(=O)CC2C(C(=O)OC)=COC(OC3OC(CO)C(O)C(O)C3O)/C2=C\C)CC1C(CO)CO (stereo unspecified)	0.0	-2.0	0.6%	-0.8	-31.2*	-1.5
Cc1cc(C)c2[nH]c(=O)c(CN(Cc3cccs3)C(=S)NCC3CCCO3)cc2c1 (stereo unspecified)	-0.7	-6.1	-3.1%	-3.0	-31.3*	-0.7
CC(=O)Nc1ccc(-n2cnnn2)cc1	0.6	0.2	-0.9%	-2.2	9.1	2.3
COC(=O)c1ccc(NC(=O)c2ccc(NC(=O)c3ccco3)cc2)cc1	-0.6	0.2	-5.4%	10.7	7.1	2.9
Cn1c(=O)oc2cc(S(=O)(=O)NCc3ccc(Cl)cc3)ccc21	-0.2	-4.6	-2.9%	-8.5	-37.4*	3.6
CCn1nc(C)c(CN2Cc3ccccc3OC(c3ccccc3OC)C2)c1C (stereo unspecified)	·	·	-1.7%	·	·	·
Clc1ccc(OCCCNCc2ccccc2)c(Br)c1	-0.7	-7.8	2.4%	5.0	-3.9	92.8*
Cn1c(=O)n(C)c2cc([N+](=O)[O-])c(N3CCN(C(=O)c4ccc(Cl)cc4)CC3)cc21	0.1	-1.2	0.4%	-1.4	-56.9*	1.8
O=C1CC(c2ccco2)Cc2nc(NCC3CCCO3)ncc21 (stereo unspecified)	0.3	-3.5	-1.4%	2.3	-32.3*	-0.1
COc1ccc(C2C(C(=O)c3ccccc3)N3c4ccccc4C=CC3C2[N+](=O)[O-])cc1 (stereo unspecified)	15.0	-3.1	-4.7%	15.7	-5.6	41.2*
Cc1ccc(/C=c2/sc3n(c2=O)CCCN=3)o1	1.0	-1.8	-4.5%	-2.7	-7.8	2.5
CC(=O)Nc1ccc(NC(=O)C(C)OC(=O)c2cccs2)cc1 (stereo unspecified)	0.2	-13.1	-1.5%	-1.3	-37.4*	0.5
N#Cc1c(N)n(CCNC(=O)c2cccs2)c2nc3ccccc3nc12	0.4	-6.2	-0.3%	1.5	-0.7	4.2
COc1cc(OC)cc(C(=O)N2CCCC(n3cc(C(=O)NCC(C)C)nn3)C2)c1 (stereo unspecified)	·	·	-0.8%	·	·	·
CN(c1cccc(Cl)c1)S(=O)(=O)c1cccc(C(=O)NN2CCOCC2)c1	-0.5	·	-3.8%	6.6	-37.5*	5.3
Cc1cc(C)[n+](C)n1CC(O)Cn1c2ccccc2c2ccccc21 (stereo unspecified)	1.0	7.2	-0.3%	-4.4	2.9	-2.2
O=Cc1c(NC2CCCCC2)c2ccccc2[nH]c1=O	-0.2	0.4	2.2%	-1.6	-0.3	5.5
C/C(=C\C(=O)c1ncc(C(F)(F)F)cc1Cl)N(C)C	0.1	11.2	-3.8%	-4.8	4.3	0.2
SMILES	TRHR agonist	D1 PAM	GRP78 ERSR act	TRHR enhancer	D1 antagonist	D1 ag
CCn1nc(NC(C)=O)c2cc3cccc(C)c3nc21	0.0	3.9	-3.1%	1.7	-3.5	1.0
CCN(CC)C(=S)SCC(=O)Nc1ncc2c(n1)CCCC2=O	-0.7	0.1	-4.2%	-2.8	-33.2*	-0.3
CCOC(=O)c1ccc(NC(=O)CS(=O)(=O)Cc2nc(-c3ccc(C)cc3)oc2C)cc1	0.8	-5.2	-4.5%	10.0	1.4	2.6
Cc1ccccc1NC(=O)N1C2CCC1CC(O)(c1cccnc1)C2 (stereo unspecified)	-0.5	-2.5	-1.8%	-3.6	-33.6*	-0.2
Cc1ccc(C)c(N2CCN(C(=O)C(Cc3ccccc3)n3cccc3)CC2)c1 (stereo unspecified)	0.0	·	-4.8%	-3.2	-52.8*	6.0
CCc1ccc(NC(=O)CSCc2nc(N)nc(Nc3ccccc3CC)n2)cc1	-0.9	-0.5	0.6%	-4.0	-36.3*	-1.2
CCn1c(COc2ccccc2C)nnc1SCc1nc2ccccc2c(=O)[nH]1	-0.1	-3.1	·	0.2	-30.0*	1.7
CN1CCN(C(=O)CCCOc2ccc(Cl)cc2Cl)CC1	-0.4	-9.7	2.6%	-0.5	-8.6	5.0
CCN1CCN(C(=O)c2ccc3c(c2)N(Cc2ccccc2F)C(=O)c2ccccc2S3=O)CC1 (stereo unspecified)	0.1	-1.1	-1.9%	3.3	-3.6	1.9
Fc1ccc(Br)cc1C1C=C(c2cccnc2)Nc2ncnn21 (stereo unspecified)	0.1	5.2	-1.7%	0.8	3.6	2.1
Cc1onc(-c2ccccc2Cl)c1C(=O)NCc1ccccc1F	-0.9	-3.2	-3.5%	7.8	-25.5	0.2
N#CC(C#N)=C1C=CC=CN1/C(=C\c1ccccc1)C(=O)c1cccs1	-1.5	-9.1	4.9%	1.1	-6.0	4.8
COc1ccc(-c2[nH]ncc2CN2CCC(OCc3ccccc3)CC2)c(F)c1	0.2	-4.8	-2.5%	0.9	-51.9*	11.3
COc1cc(/C=C2\Oc3cc(O)ccc3C2=O)ccc1O	33.0*	-6.1	0.9%	-6.9	6.9	63.2*
O=C(c1ccco1)N1CCC2(CC1)CCN(c1cccc(-c3ccccc3)c1)CC2	·	·	-2.5%	·	·	·
COc1ccc(CNC(=O)Cc2coc3ccc(C)cc23)cc1	-1.2	-3.1	-3.6%	0.6	-34.7*	6.2
CN(C)CCCN(C(=O)CCc1ccccc1)c1nc2ccc(Cl)cc2s1	6.6	-8.5	-9.0%	4.4	-8.3	31.4*
